Hits are enriched below; roughly 14% of the tested compounds scored in any of these assays.
FBPA Giardia inh: inhibitors of Giardia lamblia fructose-1,6-bisphosphate aldolase; purified Giardia FBPA; Potency, µM (doses to about 59.6 µM), for inactives: at the highest dose activity, negative = inhibition, actives largely listed as inhibitors; hit rate 0.71% among 290,000; AID 2451; note: potency is the fitted concentration of half-maximal effect; nearly all actives have a fitted effect of over 55% in size
Target sequence (A8B2U2 whole entry, looked up): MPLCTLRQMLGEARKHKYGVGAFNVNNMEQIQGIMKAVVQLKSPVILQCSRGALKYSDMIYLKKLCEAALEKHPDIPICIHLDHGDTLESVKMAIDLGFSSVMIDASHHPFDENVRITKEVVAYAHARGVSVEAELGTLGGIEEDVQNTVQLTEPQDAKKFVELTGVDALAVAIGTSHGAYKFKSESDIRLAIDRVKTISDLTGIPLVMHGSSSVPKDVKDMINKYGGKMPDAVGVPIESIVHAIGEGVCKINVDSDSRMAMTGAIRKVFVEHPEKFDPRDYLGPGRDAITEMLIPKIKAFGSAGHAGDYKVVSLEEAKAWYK
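40 nM FBPA preincubated 10 min at RT with compound (up to 57.5 uM final), then substrate plus GAPDH/TPI/NAD/arsenate coupling and diaphorase/resazurin added. Fluorescence read after 20 min at RT, 525/598 nm.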
HCMV inh: human cytomegalovirus inhibition | AID 1259415 | activity change, negative = inhibition, % at 57.5 µM | HFF cells, HCMV-luciferase reporter, 72 h; active compounds read low | hit rate 4.5% among 410,000; in the data active = activity change below about -60%; inconclusive = no clear call, values can overlap the other calls; inactive = above about -39%
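Luciferase read-out from HCMV-luciferase-infected HFFs (MOI 1 PFU/cell) 72 h post infection at 37C; compounds added after 16 h cell attachment; activity normalized between buffer-only basal and Salinomycin (10uM) inhibitor controls.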
Pf growth 96h: P. falciparum growth inhibition at 96 hour, primary screen for plastid delayed-death inhibitors; P. falciparum luciferase reporter growth, 96 h; AID 504834; hit rate 6.9% among 320,000; Potency, µM (titrated, usually from 28.7 µM), for the others: at the highest dose activity change, negative = inhibition, actives largely listed as inhibitors; note: potency is the fitted concentration of half-maximal effect
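Compounds incubated with erythrocytes infected by luciferase-expressing P. falciparum (2% hematocrit, 0.05% parasitemia final) for 96 hours, 37 C in 5% CO2. Growth inhibition scored as decreased luciferase luminescence.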
Sm TGR block: inhibitors of Schistosoma mansoni thioredoxin glutathione reductase; Q962Y6; purified TGR, DTNB reduction, TNB absorbance 405 nm; Potency, µM (series often up to 114 µM), for the others: top-dose activity change, negative = inhibition, most hits filed as inhibitors; hit rate 3% among 360,000; note: potency is the fitted concentration of half-maximal effect; nearly all actives have a fitted effect of over 60% in size
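First, TGR (20 nM dispensed) and NADPH were mixed with compound. Second, a 15 min room-temperature incubation followed. Third, further NADPH and then DTNB were added to start the reaction. Finally, TNB absorbance was monitored kinetically.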
Pf growth 48h: inhibits P. falciparum growth in the first generation, 48 h | Potency, µM (doses to about 28.7 µM), for inactives: at the top dose activity change, negative = inhibition, usual class: inhibitors | P. falciparum luciferase growth in erythrocytes, 48 h | hit rate 5.9% among 310,000; note: potency is the fitted concentration of half-maximal effect
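Growth was read as firefly luciferase luminescence after a 48 h, 37 C, 5% CO2 exposure of compounds to reporter-bearing P. falciparum cultures (0.1% parasitemia, 2% hematocrit final) in Albumax-supplemented RPMI 1640.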
* marks the source's active call; other numbers are inactive results; ! = a repeat was not active; [ ] = dose if it differs, or a comment. Unless noted, calls come from the whole dose curve; as a rule, active = well fitted curve in the direction sought with a large enough effect; inconclusive = small, poorly fitted or top-dose-only effect, or another doubt; inactive = no such curve, though single readings can be large; an effect the other way counts as inactive or inconclusive. % is set by controls: 0 for no effect and ±100 for the full control effect.

Screening CCOc1ccccc1N1C(=O)c2ccc(S(=O)(=O)c3ccc(C(=O)O)cc3)cc2C1=O returned FBPA Giardia inh 12%, HCMV inh -3, Pf growth 96h 0.17µM*, Sm TGR block 3% and Pf growth 48h 20%.
`COc1ccccc1CNC(=O)Cn1cc([N+](=O)[O-])ccc1=O` gave HCMV inh -6, Pf growth 96h 28%, Sm TGR block -16% and Pf growth 48h 28%.
COc1ccc(-c2nc3ccccc3[nH]2)cc1 was read as FBPA Giardia inh -17%, HCMV inh 124, Pf growth 96h -24% and Sm TGR block -6%.
`Cc1ccc(Cn2cc(CCC(=O)O)c3ccccc32)cc1` gave FBPA Giardia inh 17%, HCMV inh 45, Pf growth 96h 4.7µM* and Sm TGR block 6%.
For O=C(CSCc1ccccc1)Nc1cc([N+](=O)[O-])ccc1F the results were FBPA Giardia inh -9%, HCMV inh -17, Pf growth 96h 5.2µM*, Sm TGR block 1% and Pf growth 48h -16%.
Screening COc1ccc2[nH]c3c(c2c1)CCN1C(=O)N([C@@H](C)C(=O)NC2CCCCC2C)C(=O)[C@]31C (stereo not given in full) returned FBPA Giardia inh 1%, HCMV inh 27, Pf growth 96h 12µM*, Sm TGR block 0% and Pf growth 48h 9.3µM*.
For CC(C)c1ccc(NC2=CC(=O)CC(C)(C)C2)cc1 the results were FBPA Giardia inh 7%, HCMV inh -27, Pf growth 96h 4.7µM*, Sm TGR block 6% and Pf growth 48h -25%.
For Cc1cccc(C)c1NC(=O)C(Cl)=C(Cl)Cl the results were FBPA Giardia inh 4%, HCMV inh -89*, Pf growth 96h -27% and Pf growth 48h -13%.
Screening CCCS(=O)(=O)NC(=O)C1(C)CCN(C(=O)c2cc(C)nn2C(C)(C)C)C1 (stereo not given) returned HCMV inh 6.
`CC(C)NC(=O)CCN1C(=O)c2ccccc2Sc2ncccc21` gave FBPA Giardia inh 1%, HCMV inh -11, Pf growth 96h 6.6µM*, Sm TGR block 15% and Pf growth 48h 12%.
Screening COc1ccc(C(=O)NCC(=O)OCC(=O)NCc2ccc3c(c2)OCO3)cc1 returned HCMV inh -9.
`CC(=O)NC(c1ccco1)c1cc(Cl)c2ccccc2c1O` (stereo not given) gave HCMV inh 4, Pf growth 96h 3%, Sm TGR block 63µM* and Pf growth 48h -4%.
Cc1c(-c2ccccc2)c(-c2ccc(OCCN(C)C)cc2)n2ccccc12 was read as HCMV inh -74*.
`Cc1nc(-c2ccc(NC(=O)c3ccco3)cc2)cs1` gave FBPA Giardia inh 2%, HCMV inh -84*, Pf growth 96h inconclusive, Sm TGR block 4% and Pf growth 48h -17%.
CCOc1ccccc1-n1c(SCC(=O)N2CCCc3ccccc32)nnc1-c1cccnc1 was read as FBPA Giardia inh -2%, HCMV inh -31, Pf growth 96h inconclusive, Sm TGR block -22% and Pf growth 48h inconclusive.
COc1ccc(CN(C2CCCC2)S(=O)(=O)c2ccc(-n3cnnn3)cc2)cc1OC was read as FBPA Giardia inh 1%, HCMV inh -9, Pf growth 96h inconclusive, Sm TGR block -6% and Pf growth 48h inconclusive.
`CC(C)(C)n1nnnc1C(c1cccs1)N1CCN(Cc2ccc3c(c2)OCO3)CC1` (stereo not given) gave FBPA Giardia inh -8%, HCMV inh -28, Pf growth 96h 10%, Sm TGR block -1% and Pf growth 48h inconclusive.
Screening Cc1ccc(-c2c(C)n3c4c(=O)n(C)c(=O)n(C)c4nc3n2CCCO)cc1 returned HCMV inh -73* and Sm TGR block -3%.
For COc1ccccc1OCCn1cc(C(=O)c2ccco2)c2ccccc21 the results were FBPA Giardia inh -5%, HCMV inh 61, Pf growth 96h inconclusive, Sm TGR block 0% and Pf growth 48h 12µM*.
`CCOc1ccc(N=C2NC(=O)CS2)cc1` gave FBPA Giardia inh -7%, HCMV inh 17, Pf growth 96h 4%, Sm TGR block 6% and Pf growth 48h -4%.
Screening CC(C)/C(=N/Nc1ccccc1[N+](=O)[O-])c1ccccc1 returned FBPA Giardia inh 4%, HCMV inh -24, Pf growth 96h 8.3µM*, Sm TGR block 3%[57.1 µM] and Pf growth 48h 7%.
For CCOC(=O)c1c(NC(=O)C(C)Sc2nnc(C)c(=O)[nH]2)sc2c1CCCC2 (stereo not given) the results were FBPA Giardia inh -15%, HCMV inh -3, Pf growth 96h 46%, Sm TGR block -11% and Pf growth 48h 11%.
For Oc1ccc2c3c1O[C@H]1c4[nH]c5ccccc5c4C[C@]4(O)[C@H](C2)N(CC2CC2)CC[C@@]314 the results were FBPA Giardia inh -7%.
For CCC1=NN2C(=N)/C(=C\c3ccc(OCCOc4ccccc4OC)cc3)C(=O)N=C2S1 the results were FBPA Giardia inh 5%, HCMV inh -14, Pf growth 96h -5%, Sm TGR block 0% and Pf growth 48h 14%.
O=C(Nc1ccc(F)cc1)c1cc(S(=O)(=O)Nc2ccc(F)cc2)cs1 was read as FBPA Giardia inh -2%, HCMV inh -21, Pf growth 96h 12µM*, Sm TGR block 17% and Pf growth 48h 13%.
Screening FC(F)(F)c1ccccc1N1CC1c1ccncc1 (stereo not given) returned FBPA Giardia inh 2%, HCMV inh -39, Pf growth 96h 2% and Sm TGR block -8%.
`COc1ccc2[nH]cc(CCNc3ncnc4ccc(-c5ccccc5C#N)cc34)c2c1` gave FBPA Giardia inh -4%.
COc1cc(Cc2cnc(N)nc2N)cc(OC)c1OC was read as FBPA Giardia inh 6%, HCMV inh inconclusive, Pf growth 96h 2.1µM*!, Sm TGR block 6% and Pf growth 48h 1.5µM*.
CCCCn1c(N)c(N(CCOC)C(=O)CSc2n[nH]c(-c3ccc(OC)cc3)n2)c(=O)[nH]c1=O was read as HCMV inh -76*, Pf growth 96h 3%, Sm TGR block -11% and Pf growth 48h 2%.
Screening Cc1cnc(C(=O)O)cn1 returned Pf growth 96h -7% and Pf growth 48h 1%.
For CCOCCCn1c(=N)c(S(=O)(=O)c2ccc(Cl)cc2)cc2c(=O)n3cccc(C)c3nc21 the results were HCMV inh -4 and Sm TGR block -4%.
